The values below come from PubChem BioAssay (EPA / NIEHS).

Calls of active or inactive are those of the source. How the source made its calls: active means hit-call score of the fitted dose curve at least 0.9, where 1 is the maximum; inactive means score below 0.9.

As a reminder, the AC50 is the midpoint of the concentration-response curve, whichever way the signal moves.

Common to all, as to conditions: mRNA level, 48 h; actives raise or lower the signal
Read-out in experiment [1]: Broad substrate specificity ATP-binding cassette transporter ABCG2 (Homo sapiens) (UniProt Q9UNQ0)
As to the kind of experiment: LTEA_HepaRG_ABCG2: Life Technologies and Expression Analysis (LTEA) Assay for ABC Transporter (ABCG2) using HepaRG (AID 2283465). An outline of the steps:
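ABCG2 transcript was quantified by TaqMan qRT-PCR against three housekeeping genes in HepaRG cells. Cells were treated in duplicate for 48 h across an 8-point half-log series up to 100 uM, with 0.5% DMSO vehicle. Gain or loss versus DMSO was fit.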

Read-out in experiment [2]: ATP-citrate lyase (ACLY), ACLY (gene 47)
Put plainly: LTEA_HepaRG_ACLY: Life Technologies and Expression Analysis (LTEA) Assay for ATP-citrate lyase (ACLY) using HepaRG (AID 2283466). In short, it runs like this: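 ACLY mRNA quantified by qRT-PCR on Fluidigm arrays against three housekeeping genes, after 48 h chemical treatment of HepaRG cells (top concentration 100 uM, half-log steps, 0.5% DMSO vehicle). Up- or down-regulation fitted relative to DMSO.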

Read-out in experiment [3]: Peroxisomal acyl-coenzyme A oxidase 1 (ACOX1) gene, ACOX1 (gene 51)
Put plainly: LTEA_HepaRG_ACOX1: Life Technologies and Expression Analysis (LTEA) Assay for Peroxisomal acyl-coenzyme A oxidase 1 (ACOX1) gene using HepaRG (AID 2283467). An outline of the steps:
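ACOX1 transcript levels were quantified by TaqMan qRT-PCR against three housekeeping genes after 48 h chemical exposure of differentiated human HepaRG cells. Exposure used eight half-log steps topping at 100 uM, 0.5% DMSO vehicle, in duplicate. Bidirectional curve fits were made relative to DMSO.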

Read-out in experiment [4]: Bcl-2 (BAD) gene, BAD (gene 572)
As to the kind of experiment: LTEA_HepaRG_BAD: Life Technologies and Expression Analysis (LTEA) Assay for Bcl-2 (BAD) gene using HepaRG (AID 2283469). An outline of the steps:
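Read-out: qRT-PCR of BAD mRNA, normalized to three housekeeping genes. Human HepaRG cultures got 48 h chemical exposure in 0.5% DMSO, duplicate eight-point half-log series topping at 100 uM. Gain or loss of signal fitted versus DMSO vehicle.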

Read-out in experiment [5]: Bcl-2 (BAX) gene, BAX (gene 581)
As to the kind of experiment: LTEA_HepaRG_BAX: Life Technologies and Expression Analysis (LTEA) Assay for Bcl-2 (BAX) gene using HepaRG (AID 2283470). An outline of the steps: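 qRT-PCR read-out of BAX mRNA, normalized to three housekeeping genes, after 48 h chemical exposure of human HepaRG cells in serum-free induction medium; eight-point half-log series, top 100 uM, 0.5% DMSO vehicle; bidirectional fit versus DMSO.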

Read-out in experiment [6]: adenosine kinase (ADK) gene, ADK (gene 132)
As to the kind of experiment: LTEA_HepaRG_ADK: Life Technologies and Expression Analysis (LTEA) Assay for adenosine kinase (ADK) gene using HepaRG (AID 2283471). An outline of the steps: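 Differentiated HepaRG cells dosed 48 h in serum-free induction medium, 0.5% DMSO vehicle, eight half-log concentrations from 100 uM, in duplicate. ADK mRNA by TaqMan qRT-PCR normalised to ACTB, GAPDH, POLR2A; bidirectional fit versus DMSO.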

Read-out in experiment [7]: Alpha-fetoprotein (AFP) gene, AFP (gene 174)
As to the kind of experiment: LTEA_HepaRG_AFP: Life Technologies and Expression Analysis (LTEA) Assay for Alpha-fetoprotein (AFP) gene using HepaRG (AID 2283472).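 On AC50: AFP transcript by TaqMan qRT-PCR normalized to ACTB GAPDH and POLR2A.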 An outline of the steps: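 qRT-PCR (Fluidigm TaqMan) readout of AFP transcript, normalized to three housekeeping genes, fitted bidirectionally against 0.5% DMSO baseline. HepaRG cells received chemicals for 48 h in serum-free induction medium, top concentration 100 uM, half-log steps.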

Read-out in a further experiment: BCL2L11 (gene 10018)
As to the kind of experiment: LTEA_HepaRG_BCL2L11: Life Technologies and Expression Analysis (LTEA) Assay for Bcl-2 (BCL2L11) gene using HepaRG (AID 2283473). In short, it runs like this: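 Read-out is BCL2L11 transcript level by qRT-PCR, normalized to three housekeeping genes and fitted bidirectionally against 0.5% DMSO vehicle. HepaRG cells received chemicals for 48 h in serum-free induction medium, 100 uM down in half-log dilutions.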

Read-out in experiment [8]: Apolipoprotein A-V (APOA5) gene, APOA5 (gene 116519)
As to the kind of experiment: LTEA_HepaRG_APOA5: Life Technologies and Expression Analysis (LTEA) Assay for Apolipoprotein A-V (APOA5) gene using HepaRG (AID 2283474). An outline of the steps: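 Readout is APOA5 transcript level by qRT-PCR on Fluidigm dynamic arrays, normalized to three housekeeping genes. HepaRG cultures received chemicals for 48 h at up to 100 uM (half-log steps, 0.5% DMSO), with gain or loss scored relative to DMSO.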

Read-out in experiment [9]: Alkaline Phosphatase, Placental (ALPP) gene, ALPP (gene 250)
As to the kind of experiment: LTEA_HepaRG_ALPP: Life Technologies and Expression Analysis (LTEA) Assay for Alkaline Phosphatase, Placental (ALPP) gene using HepaRG (AID 2283468).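 On AC50: differentiated human HepaRG liver cells in serum-free induction medium; ALPP transcript by TaqMan qRT-PCR normalized to ACTB GAPDH and POLR2A.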 An outline of the steps:
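HepaRG, 48 h plating then 48 h dosing, serum-free induction medium, 0.5% DMSO. 8 conc, half-log, max 100 uM, duplicates. Endpoint: ALPP transcript by qRT-PCR, housekeeping-normalized; gain or loss fitted vs DMSO.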

Broad substrate specificity ATP-binding cassette transporter ABCG2 (Homo sapiens), sequence (Q9UNQ0 whole entry, looked up): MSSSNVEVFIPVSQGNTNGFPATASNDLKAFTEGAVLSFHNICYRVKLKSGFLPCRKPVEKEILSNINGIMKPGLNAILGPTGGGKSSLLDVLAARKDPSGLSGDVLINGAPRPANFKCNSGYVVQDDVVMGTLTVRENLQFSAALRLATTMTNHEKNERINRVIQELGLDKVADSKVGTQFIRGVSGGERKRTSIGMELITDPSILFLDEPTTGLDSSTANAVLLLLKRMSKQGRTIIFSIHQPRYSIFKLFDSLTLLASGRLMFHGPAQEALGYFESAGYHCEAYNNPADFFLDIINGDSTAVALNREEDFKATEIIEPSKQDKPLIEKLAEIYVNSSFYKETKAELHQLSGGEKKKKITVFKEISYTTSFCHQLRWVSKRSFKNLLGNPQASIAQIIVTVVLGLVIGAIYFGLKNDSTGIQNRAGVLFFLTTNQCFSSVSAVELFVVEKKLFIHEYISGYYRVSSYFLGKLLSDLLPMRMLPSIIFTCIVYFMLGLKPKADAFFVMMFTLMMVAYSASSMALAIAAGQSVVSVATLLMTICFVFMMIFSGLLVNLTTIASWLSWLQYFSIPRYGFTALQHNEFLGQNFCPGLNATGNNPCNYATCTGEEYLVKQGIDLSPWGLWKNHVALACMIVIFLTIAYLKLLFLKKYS

Turning to `O=[N+]([O-])c1ccc(O)cc1`, the outcome in experiment [1], in [2], in experiment [3], in [4], in experiment [5] and in [6] was inactive. For the same compound, the outcome (in [7]; in the experiment with BCL2L11 (gene 10018); in [8]) was inactive.
Regarding `CCc1ccc(CCOc2ccc(CC3SC(=O)NC3=O)cc2)nc1` (centres undefined), the concentration at half-maximal activity (AC50) is 36.4 µM (active) in [1]; 50 µM (active) in [2]; 0.718 µM (active) in experiment [3]; 38.2 µM (active) in experiment [9]; 84.6 µM (active) in experiment [8]. For the same compound, the compound was called inactive (in experiment [4]; in experiment [6]; with BCL2L11 (gene 10018)).
Take `C=C(C)C(=O)OCCC(F)(F)C(F)(F)C(F)(F)C(F)(F)C(F)(F)C(F)(F)F`: the result in [1], in experiment [2], in [3], in experiment [4], in experiment [5] and in [6] was inactive. Besides, the compound was called inactive (in experiment [7]; with BCL2L11 (gene 10018); in [8]).
For `CC[C@H](C)[C@@H](C(=O)O)n1sc2ccccc2c1=O`, the result in [1], in [2], in experiment [3], in experiment [9], in [4] and in experiment [6] was inactive. Also, the outcome (in experiment [7]; in the experiment with BCL2L11 (gene 10018); in [8]) was inactive.
In the case of `Oc1cccc(O)c1`, the result in experiment [1], in [2], in experiment [3], in experiment [9], in experiment [4] and in experiment [6] was inactive. The compound was classed as inactive (in experiment [7]; in the experiment with BCL2L11 (gene 10018); in experiment [8]).
Consider `CCC(C)(C)C1CCC(O)CC1` (centres undefined), for which the compound was classed as inactive in [1], in [2], in experiment [3], in [9], in experiment [4] and in [6]. Also, the compound was classed as inactive (in experiment [7]; in the experiment with BCL2L11 (gene 10018); in [8]).
As to `Cc1cc(C)c(O)c(C)c1`, the outcome in experiment [1], in experiment [2], in experiment [3], in experiment [9], in experiment [4] and in experiment [6] was inactive. Moreover, the outcome (in experiment [7]; with BCL2L11 (gene 10018); in experiment [8]) was inactive.
For `CCCCC(CC)COC(=O)CCCCC(=O)OCC(CC)CCCC` (centres undefined), the outcome in experiment [1], in experiment [2], in experiment [3], in experiment [9], in [4] and in experiment [6] was inactive. The compound was classed as inactive (in experiment [7]; in the experiment with BCL2L11 (gene 10018); in [8]).
For the compound `C[C@@H]1C[C@H]2[C@@H]3CCC4=CC(=O)C=C[C@]4(C)[C@@]3(F)[C@@H](O)C[C@]2(C)[C@@]1(O)C(=O)COP(=O)(O)O`, the result in experiment [1], in experiment [2], in experiment [3], in experiment [9], in [4] and in experiment [6] was inactive. Moreover, the outcome (in experiment [7]; with BCL2L11 (gene 10018); in [8]) was inactive.
For `CC(C)CCCCCCOC(=O)CCCCC(=O)OCCCCCCC(C)C`, the compound was called inactive in experiment [1], in experiment [2], in experiment [3], in [9], in [4] and in experiment [6]. Further, the compound was classed as inactive (in experiment [7]; with BCL2L11 (gene 10018); in [8]).
As for `CN1CCN(c2ccccc2/C=C2\SCCN(c3ccc(Cl)c(Cl)c3)C2=O)CC1`, the result in experiment [1], in experiment [2], in experiment [3], in [4], in experiment [5] and in [6] was inactive. Moreover, the call (in the experiment with BCL2L11 (gene 10018); in [8]) was inactive. Further, the AC50 in experiment [7] is 11.5 µM (active).
With `CCCCCCCCOC(=O)CCCCCCCCC(=O)OCCCCCCCC`, the call in [1], in experiment [2], in experiment [3], in experiment [4], in experiment [5] and in [6] was inactive. The result (in experiment [7]; with BCL2L11 (gene 10018); in experiment [8]) was inactive.
For `CC1=C(/C=C/C(C)=C/C=C/C(C)=C/C(=O)O)C(C)(C)CCC1`, the AC50 was 3.14 µM (active) in experiment [1] and 35.9 µM (active) in experiment [7]. Besides, the compound was called inactive (in experiment [2]; in [3]; in experiment [9]; in experiment [4]; in [6]; with BCL2L11 (gene 10018)). Besides, the call in [8] was inactive.
`COC(=O)CCCCC(=O)OC`: the result in experiment [1], in experiment [2], in experiment [3], in experiment [4], in [5] and in experiment [6] was inactive. The compound was called inactive (in experiment [7]; with BCL2L11 (gene 10018); in experiment [8]).
Regarding `c1ccc2cc3c(ccc4ccccc43)cc2c1`, the compound was classed as inactive in experiment [1], in [2], in [9], in experiment [4] and in [6]. The AC50 in [3] is 18.8 µM (active); in [7] it was 25.9 µM (active); in the experiment with BCL2L11 (gene 10018), 7.02 µM (active); in experiment [8], 15.9 µM (active).
